Hits are enriched below; roughly 9.4% of the tested compounds scored in any of these assays.
AMA1-RON2 inh: disrupts binding of P. falciparum AMA1 to RON2. Potency, µM (titrated, usually from 58.2 µM), without a hit: top-dose activity change, negative = inhibition, actives largely listed as inhibitors. AlphaScreen AMA1-biotinylated RON2 peptide binding. AID 720542. 0.2% of 360,000 active;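 further: 0% = vehicle wells and -100% = peptide control; nearly all actives have a fitted effect of over 45% in size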
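AMA1 (3D7) with his tag at 25 nM final met compounds first, then biotinylated RON2 peptide at 25 nM; detection used donor plus acceptor beads, 10 µg/mL apiece, read by AlphaScreen after 30 min at room temperature.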
Pf growth 48h: inhibits P. falciparum growth in the first generation, 48 h; P. falciparum luciferase growth in erythrocytes, 48 h; 5.9% of 310,000 active; Potency, µM (titrated, usually from 28.7 µM), without a hit: at the highest dose activity change, negative = inhibition, usual class: inhibitors; further: on the % scale 0 is the no-effect control and ±100 the full control effect
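Parasite viability was followed by luminescence of a genomically integrated firefly luciferase. Cultures held 0.1% parasitemia at 2% hematocrit (final), incubated under 5% CO2 at 37 C.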
Pf growth 96h: P. falciparum growth inhibition at 96 hour, primary screen for plastid delayed-death inhibitors. P. falciparum luciferase reporter growth, 96 h. Potency, µM (titrated, usually from 28.7 µM), inactives show top-dose activity change, negative = inhibition, usual class: inhibitors. 6.9% of 320,000 active. AID 504834; further: on the % scale 0 is the no-effect control and ±100 the full control effect
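Two parasite generations (96 h, 37 C, 5% CO2) of compound exposure in infected erythrocytes (0.05% parasitemia, 2% hematocrit). Luciferase-reporter P. falciparum; decreased luminescence indicates inhibited growth, aimed at apicoplast-acting delayed death.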
SARS PLP yeast: SARS-CoV PLP inhibition in yeast | S. cerevisiae expressing SARS-CoV PLpro, growth rescue | Potency, µM (highest dose often 32.9 µM), without a hit: at the top dose activity, positive = growth rescue, most hits filed as activators | 0.19% of 330,000 active | AID 485353; calls by dose curve; further: 0% is about no effect; nearly all actives have a fitted effect of over 55% in size
Starred values were filed as active, the others as inactive; ? = inconclusive; / = no result given; [ ] = remark or other dose. Unless noted, the call rests on the fitted dose curve; in most records, active means well fitted curve in the direction sought with a large enough effect; inconclusive means small, poorly fitted or top-dose-only effect, or another doubt; inactive means no such curve, though single readings can be large; an effect the other way counts as inactive or inconclusive. Potency means the concentration at half of the fitted maximal effect.

SMILES	AMA1-RON2 inh	Pf growth 48h	Pf growth 96h	SARS PLP yeast
Cc1ccc(N=N/C(=C\O)C(=O)c2ccc(Cl)cc2)cc1	-13%	?	85%	-10%
C/C(=N\OCc1nc2ccccc2c(=O)n1/N=C/c1cc([N+](=O)[O-])ccc1O)c1ccccc1	87%	?	?	?
CCCOc1cccc(OCC(=O)Nc2nc3ccccc3[nH]2)c1	19%	20%	-2%	?
COC(=O)[C@@]12CCCCN1[C@H](c1ccc(-c3ccc(C(C)=O)cc3)c(OC)c1)[C@@H]1C(=O)N(C)C(=O)[C@@H]12	-6%	8.3µM*	?	-6%
COc1ccccc1CNC(=O)C1CCN(S(=O)(=O)c2ccc(N3CCCC3=O)cc2)CC1	4%	12µM*	15µM*	-1%
CCCCn1nnnc1SCC(=O)Nc1ccc2c(c1)OCO2	6%	18%	/	-2%
CCN(CC)CCN1C(=O)C(O)=C(C(=O)c2cc3ccccc3o2)C1c1cccnc1 (configuration not stated)	6%	6%	36%	-4%
OC(c1ccccc1)(c1ccc(Cl)cc1)C1CN2CCC1CC2 (configuration not stated)	-21%	?	8.3µM*	0%
COc1ccc(CNC(=O)C[C@H]2C(=O)N(Cc3ccc(OC)cc3)C[C@@H]2Cc2ccccc2)cc1	3%	?	?	-2%
CN(C)c1ccc(N=Nc2nccs2)cc1	11µM*	/	/	/
COc1ccc(C(Cl)=C(c2ccc(OC)cc2)c2ccc(OC)cc2)cc1	-3%	9.3µM*	?	-2%
CCOc1cc(CNCCc2ccc(S(N)(=O)=O)cc2)ccc1OCc1ccccc1	-7%	?	?	-1%
Cc1ccc(-n2nnnc2SCC(=O)c2cc(C)n(CC3CCCO3)c2C)cc1 (configuration not stated)	-6%	?	1.5µM*	-2%
Cc1ccc(OC(C)C(=O)Nc2ccc3c(c2)n(C)c(=O)n3C)cc1C (configuration not stated)	-9%	?	?	-3%
O=C(CCc1ccc(O)cc1)NNC(=S)NCCc1ccccc1	77%	-2%	17%	1%
COc1ccc(C(CC(=O)N2CCN(c3ccccc3)CC2)c2c(OC)cc(OC)c3c(-c4ccccc4)cc(=O)oc23)cc1 (configuration not stated)	/	?	?	1%
CCOC(=O)C1=C(C)Nc2sc(C(=O)c3ccc(OC)cc3)c(N)c2C1c1ccc(C(=O)OC)cc1 (configuration not stated)	0%	7.4µM*	5.9µM*	1%
O=c1cc(-c2ccccc2)nc(SCc2ccc(Cl)cc2)[nH]1	0%	2%	-28%	2%
CC1CCN(C(=O)c2cc(-c3ccccc3O)on2)CC1	13%	/	1%	-4%
O=c1[nH]nc(-c2cccs2)c2ccccc12	-6%	-2%	10%	0%
COc1ccc(/C=C2/Sc3ccc(C(=O)N4CCOCC4)cc3NC2=O)cc1OC	17%	?	15µM*	-1%
COc1ccc(Cl)cc1NC(=O)CN(C)C(=O)C1CC(=O)N(Cc2ccc(C)cc2)C1 (configuration not stated)	37%	?	-2%	/
CC(=O)c1ccc(NC(=O)[C@@H]2CCCN2C2=NS(=O)(=O)c3ccccc32)cc1	28%	14%	-30%	-3%
CN(CC(=O)NNC(=O)CNC(=O)c1ccccc1F)S(=O)(=O)c1ccc(Cl)cc1	97%	-25%	-18%	1%
CCN1CCC(CNCc2cn(-c3ccc(OC)cc3)nc2-c2ccccc2Cl)C1 (configuration not stated)	-8%	2.1µM*	?	-1%
SMILES	AMA1-RON2 inh	Pf growth 48h	Pf growth 96h	SARS PLP yeast
CCN(CC)C(=O)COC(=O)c1ccc(C)c(NC(=O)c2ccco2)c1	-2%	43%	50%	-6%
CC(=O)Nc1ccc(OCC(O)Cn2nc(C)c(C)c2C)cc1 (configuration not stated)	-4%	17%	10µM*	1%
Cc1ccc(OP(N)(=O)Oc2ccc(C)cc2)cc1	3%	?	5.9µM*	-8%
CC(C)=CCCC(C)CCO (configuration not stated)	9%	/	/	2%
O=C1C=C(OCc2ccccc2)CN1	-1%	10%	?	-1%
COc1ccc(N(CC(=O)NCc2ccco2)C(=O)CNS(=O)(=O)c2ccc(Cl)cc2)cc1	-8%	-11%	2.1µM*	-1%
CN1C(=O)/C(=C2\SC(=S)N(NC(=O)c3cccnc3)C2=O)c2ccccc21	92%	9%	2.9µM*	-2%
O=C1c2ccccc2C2=Nc3ccccc3SC(c3ccc(Cl)cc3)C12 (configuration not stated)	?	0.52µM*	-25%	-67%
Cc1nnc(NC(=O)CCN2C(=O)/C(=C\c3ccccc3)SC2=S)s1	14%	63%	146%	1%
O=C(NC1(O)C(=O)c2ccccc2C1=O)c1c(Cl)cccc1Cl	-25%	2.9µM*	33%	1%
COc1ccc(S(=O)(=O)N2CCCCCC2)cc1NC(=O)CN(C)Cc1ccc2c(c1)OCO2	32%	12µM*	?	0%
O=C(c1ccc(F)cc1)N1CCN2C(=O)c3ccccc3C12c1ccc(Cl)cc1 (configuration not stated)	-3%	13µM*	5.2µM*	0%
Cc1cccc(C(=O)N2CCN(c3ccc([N+](=O)[O-])c(N4CCOCC4)c3)CC2)c1	-22%	?	?	4%
O=C(O)C1CCCN1C(=O)OCC1c2ccccc2-c2ccccc21 (configuration not stated)	-6%	1%	?	0%
CN1CCN(S(=O)(=O)c2cnccc2N2CCN(c3cccc(Cl)c3)CC2)CC1	-5%	2.6µM*	2.6µM*	3%
COc1ccc(NC(=O)C2CCN(c3ncnc4c3nc3n4CCCCC3)CC2)c(OC)c1	0%	-16%	?	13%
O=[N+]([O-])c1ccc(O)c2ncccc12	-57%	13µM*	9.5µM*	-17%
O=C(NCc1ccco1)c1cc(-c2cccs2)nc2ccccc12	-1%	?	19µM*	19%
O=C(Cn1nnc2ccccc21)Nc1ccccc1[N+](=O)[O-]	40%	-15%	44%	0%
C[C@]12CCC3C(CCC4=C(Cl)C(=O)CC[C@@]43C)C1CCC2O (some centres not stated)	/	?	11µM*	/
Cc1ccnc(NS(=O)(=O)c2ccc(NC(=O)C3CC=CCC3C(=O)O)cc2)n1 (configuration not stated)	2%	-2%	?	0%
COC(=O)c1ccccc1NC(=O)CCCOc1cc(=O)n(C)c2ccccc12	4%	/	/	/
CC1(C)OC(=O)C2=C(C[C@@H](CCOCc3ccccc3)O[C@H]2c2ccc(F)cc2)O1	4%	/	/	/
COc1cc(/C=N/NC(=O)c2cccc([N+](=O)[O-])c2)ccc1OCc1ccccc1	5%	17µM*	9.3µM*	2%
CCOC(=O)N1CCC(NC(=O)CSCc2nc(-c3ccc(OCC)cc3)oc2C)CC1	13%	12µM*	-2%	-2%
